Measurements published in PubChem BioAssay (NCI).
Several values for one entry are separate records, joined by “and”; a condition that tells them apart may be missing. Equal entries are not always repeated. The panel holds about 83,000 compounds, 20% with a hit somewhere; the sample as a whole holds those more often.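 How to read the values: 0–100, growth inhibition (40 = 60% inhibited); 0, no net growth; -100 to 0, cell death (-40 = 40% of starting cells died; -100 = all dead).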 Unmarked numbers belong to inactive results. Activity calls are given as the source filed them. How the source made its calls: active means growth percent below 10; inactive means the rest.

system: MDA-MB-468 breast; test: NCI-60 one-dose screen, 48 h (100 = growth as untreated, 0 = no growth, -100 = all killed); settings: 10 µM unless noted

Row | SMILES | growth
1 | CCN(CC)CCN1C(=O)c2c(c(C)c3c(oc4cc(OC)ccc43)c2C)C1=O | 114%
2 | N#Cc1cnn(C(=O)c2nn(-c3ccc(Cl)cc3)cc2O)c1N | 32.1%
3 | O=C(CCl)Nc1ccccc1SCc1cc(Cl)cc2c1OCOC2 | 51.6%
4 | COc1ccc(Nc2ncc(C(N)=O)c(NCCCNC(=O)C3CCC3)n2)cc1 | 33.1%
5 | COC(=O)c1nc(-c2ccc(C)cc2)oc1S(=O)(=O)N1CCN(c2oc(-c3ccccc3)nc2C#N)CC1 | 93.9%
6 | Nc1nc(-c2ccccc2)nc(N)c1N=O | 72.4%
7 | CCCCCCCCCCN1CCC(N2CCCCC2)CC1 | -73.2% (active)
8 | COc1ccc(N/C=C/C2=[N+](C)c3ccccc3C2(C)C)c(OC)c1 | 80.5%
9 | Cc1ccc(-n2nc3c(c(C#N)c2=O)CC(c2ccccc2Cl)C([N+](=O)[O-])=C3O)cc1 (stereo not given) | 114%
10 | FC(F)(F)c1[nH]ncc1-c1nc2ccc3n[nH]c(C#Cc4cccnc4)c3c2c2c1CCCC2 | 73.9%
11 | CC[N+](CC)(CCCC(C)[N+]1(Cc2ccccc2)C(C)=CC=C1C)Cc1ccccc1 (stereo not given) | -12.8% (active)
12 | O=C(Nc1ccc(Nc2ccncc2)cc1)c1ccc(Nc2ccnc3ccc([N+](=O)[O-])cc23)cc1[N+](=O)[O-] | 21.7%
13 | NS(=O)(=O)c1cc(Br)c2c(c1)S(=O)(=O)NCN2 | 126%
14 | NCCCNc1nc2ccc(Cl)cc2c2c(=O)c3cc(F)ccc3sc12 | 43.3%
15 | CC1CCN(C(=O)OCc2nc3nc(Cl)nc(N4CCOCC4)c3[nH]2)CC1 | -59.5% (active)
16 | O=C(Nc1cccc(Cl)c1)Nc1nc2ccc([N+](=O)[O-])cc2s1 | -29.1% (active)
17 | C/C(Cc1ccc(Cl)cc1)=C(\c1ccc(OCCCN(C)C)cc1)c1ccc(OC(=O)Cc2ccccc2)cc1 | 111%
18 | CC(CCC#N)(CCC#N)C(=O)c1ccccc1 | 106%
19 | C[C@H]1[C@H](C)CC[C@]2(C(=O)OCCOCCOCC[P+](c3ccccc3)(c3ccccc3)c3ccccc3)CC[C@]3(C)C(=CC[C@@H]4[C@@]5(C)CC[C@H](OC(=O)C(Cl)Cl)C(C)(C)[C@@H]5CC[C@]43C)[C@H]12 | -21.5% (active)
20 | Cc1ccc(NC(=O)Cn2cc(CN3CCN(c4ccnc5cc(Cl)ccc45)CC3)nn2)cc1 | 88.1%

Row | SMILES | growth
21 | Cc1cc2ccccc2nc1-c1ccccc1F | 105%
22 | O=C(O)c1ccc(NC(=O)c2ccc(-c3cccc([N+](=O)[O-])c3)o2)cc1 | 99.8%
23 | COc1ccc2c(c1)NC(=O)CN2c1nc(NC2CC2)nc2ccccc12 | 8.4% (active)
24 | CCCc1c(CC)c(=N)c2ccccc2n1C | 58.7%
25 | Cn1cc(-c2nn3cc(-c4ccccc4)nc3s2)c2ccccc21 | 71.5%
26 | COC(=O)[C@H]1CCCN1C[C@@H](O)CN1C(=O)/C(=C\c2cc(OC)c(OC)c(OC)c2)c2ccccc21 | 111%
27 | CCN(CC)C(=S)SCCO | 94.6%
28 | CC(=O)OCC(=O)[C@@]1(O)CC[C@H]2[C@@H]3CC(=C(Br)Br)C4=CC(=O)CC[C@]4(C)[C@H]3C(=O)C[C@@]21C | 79.1%
29 | Cc1ccc(NC(=O)N[C@@H](Cc2cc(F)cc(F)c2)C(=O)N[C@@H]2C(=O)N3CCC[C@H]3C(=O)N3CCOC[C@H]3C(=O)N[C@@H](C)C(=O)N3C[C@H](C)C[C@H]3C(=O)O[C@H]2C)cc1 | 5.17% (active)
30 | CCOC(=O)Cn1c(=O)c2sc3ncccc3c2n2nnc(-c3ccccc3)c12 | 119%
31 | COc1cc(-c2cncn2-c2ccc(-c3nc4ccc(F)cc4s3)cc2)ccc1F | 56.8%
32 | O=C(CCl)N1c2ccccc2Oc2ccc3ccccc3c21 | -72.5% (active)
33 | CCCCN(CC)CC(CC)Nc1cc(OC)cc2cccnc12 (stereo not given) | 119%
34 | O=[N+]([O-])c1cccc2cc(S(=O)(=O)O)ccc12 | 112%
35 | CC(C)CCC[C@@H](C)C1CCC2C3CCC4=C/C(=N/OCCN(C)C)CC[C@]4(C)C3CC[C@@]21C (stereo not given in full) | 87.3%
36 | CN1CCN(Cc2ccc(NC(=O)c3cncc(C#Cc4cnc(N)c5ccc(C#N)cc45)c3)cc2C(F)(F)F)CC1 | -58.4% (active)
37 | Oc1[nH]c2ccc(Cl)cc2c1N=Nc1nc(N=Nc2c(O)[nH]c3ccc(Cl)cc23)nc(N2CCCCC2)n1 | 18.1%
38 | O=C(Nc1ccc(Br)c(Cl)c1)c1cc(F)ccc1O | -24.5% (active)
39 | O=C1C=CC(=O)N1c1ccc2ccccc2c1 | 51.3% and 62.7%
40 | COc1cc(C)cc2oc3oc(=N)c(C(=O)c4ccccc4)cc3c(=O)c12 | 108%
